Bioassay records: PubChem, several laboratories
CYP2C19 inh – inhibitors of human CYP2C19 | CYP2C19 Supersomes, luciferin-H EGE luminescence, 30 min | inhibition, % at 5 µM | P33261 | 21% of 96,000 active;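 active = CYP2C19 inhibition above a set limit at 5 µM in the primary screen, cut at about 50% in these data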;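 also: plate controls were negative control wells for no effect and 2.5 mM tranylcypromine positive control for full effect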
Target sequence (P33261 whole entry, looked up): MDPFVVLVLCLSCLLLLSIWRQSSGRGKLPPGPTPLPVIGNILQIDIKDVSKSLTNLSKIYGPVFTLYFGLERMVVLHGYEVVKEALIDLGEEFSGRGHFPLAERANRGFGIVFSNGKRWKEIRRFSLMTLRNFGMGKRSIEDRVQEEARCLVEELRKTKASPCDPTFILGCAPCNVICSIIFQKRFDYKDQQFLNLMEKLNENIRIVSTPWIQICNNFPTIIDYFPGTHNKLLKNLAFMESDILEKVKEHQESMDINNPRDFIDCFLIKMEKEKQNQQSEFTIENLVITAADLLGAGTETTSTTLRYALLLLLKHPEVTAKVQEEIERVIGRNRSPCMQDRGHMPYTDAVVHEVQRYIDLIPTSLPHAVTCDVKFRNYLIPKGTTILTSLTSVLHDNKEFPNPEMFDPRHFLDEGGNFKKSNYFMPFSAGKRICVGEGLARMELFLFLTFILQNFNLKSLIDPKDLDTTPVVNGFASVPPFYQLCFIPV
CYP2C9 inh – human CYP2C9 inhibition. P11712. CYP2C9 Supersomes, luciferin-H conversion, luminescence. inhibition, % at 5 µM. 20% of 96,000 active. AID 777;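 active = blocking of liver enzyme CYP2C9 beyond about 50% at 5 µM, limit read from the data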
CYP2C9 activ – CYP2C9 (human) activation. activation factor at 5 µM. 1.4% of 96,000 active. recombinant CYP2C9, luciferin-H conversion, luminescence; active compounds read high; factor 1 = untreated enzyme, 0 = blocked;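 active = activation factor of 2 or more for CYP2C9 at a 5 µM dose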;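 also: 0 = sulfaphenazole-blocked wells and 1 = vehicle-only wells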
PLK1 inh – blocks human PLK1 kinase activity; P53350; recombinant PLK1 kinase, TR-FRET peptide phosphorylation; inhibition, % at 10 µM; 0.53% of 97,000 active; AID 619;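 active = inhibition of 50% or more in the single-concentration screen; inactive = inhibition below 50%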;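 also: 0% = DMSO max control and 100% = H-89 dihydrochloride min control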
PLK1 PBD inh – blocks phosphopeptide binding to human Plk1 polo box domain. inhibition, %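 (tested at about 20 µM)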. Plk1 PBD phosphopeptide binding, fluorescence polarization. P53350. 0.13% of 97,000 active; in the data active = inhibition above about 34%, passing the limit was not always enough
CYP2C19 act – increases human CYP2C19 enzyme activity; AID 1025; P33261; activation factor at 5 µM; recombinant CYP2C19, luciferin-H EGE luminescence; active compounds read high; 0 = fully inhibited enzyme, 1 = untreated enzyme; 96,000 tested, under 10 active;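 active = activation factor of at least 2 at 5 µM in the primary screen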;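 also: 0 = wells with 2.5 mM tranylcypromine and 1 = vehicle-only wells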
* marks the source's active call; other numbers are inactive results; x = not tested or not shown. A selection: hits, their analogues and other compounds. The true share with any hit is near 28%.

SMILES	CYP2C19 inh	CYP2C9 inh	CYP2C9 activ	PLK1 inh	PLK1 PBD inh	CYP2C19 act
COC(=O)CN1C(=O)S/C(=C/c2cc(C)n(C)c2C)C1=O	23	51*	0.5	-13	10	0.8
CSc1nc(Oc2ccc(Cl)cc2)c2sccc2n1	25	-15	1.2	-7	-11	0.7
Cc1nc2cc(-c3cccc(Cl)c3)nn2c(N2CCN(C(=O)c3ccco3)CC2)c1C	73*	86*	0.1	x	x	0.3
Cc1ccccc1CN1C(=O)C2(OCCCO2)c2ccccc21	28	-116	2.2*	-15	-23	0.7
Clc1ccc(SCCCCn2cncn2)cc1	98*	76*	0.2	-2	-25	0
O=C1C2CCCN2C(c2ccccc2F)N1c1cccc(Cl)c1 (configuration not stated)	48	43	0.6	-5	-21	0.5
Cc1ncc(S(=O)(=O)c2ccccc2)c(-c2ccccc2Cl)n1	62*	19	0.8	0	11	0.4
COc1ccc(OC)c(C(=O)C2COC(=O)C2)c1 (configuration not stated)	2	-33	1.3	-3	6	1
Brc1ccc2[nH]ncc2c1	x	x	x	51*	-6	x
CCc1nc(NCCc2ccccn2)c2nnn(Cc3ccccc3F)c2n1	69*	67*	0.3	x	x	0.3
CC(=O)c1c(C)[nH]c(C(=O)CSc2nnc(-c3ccco3)n2Cc2ccccc2)c1C	73*	70*	0.3	1	-11	0.3
O=C(CSCc1ccc(Cl)cc1)N/N=C/c1ccc(OCC(=O)Nc2ccccc2)cc1	-12	5	1	-1	-13	1.1
Cc1ccc2c(c1)N(CC(=O)NCc1cccs1)C(=O)CO2	68*	-18	1.2	x	x	0.3
COc1ccc(NC(=O)c2ccc(COc3ccccc3Br)o2)cc1OC	36	73*	0.3	-11	0	0.6
Fc1ccc(COc2ccc(/C=N/n3cnnc3)cc2)cc1	92*	92*	0.1	4	-15	0.1
O=C(OCc1c(Cl)nc2sccn12)c1cc2c(s1)CCCC2	-11	-24	1.2	4	20	1.1
O=C(Cn1ccsc1=NC(=O)c1ccco1)c1ccccc1	28	32	0.7	2	-22	0.7
CCOC(=O)C1=C(C)N=c2s/c(=C\c3ccc(OC(C)=O)c(OCC)c3)c(=O)n2C1/C=C/c1ccccc1 (configuration not stated)	39	72*	0.3	-4	-95	0.6
O=C(OCN1C(=O)c2ccccc2C1=O)c1ccco1	4	-6	1.1	-9	11	1
CNCC(O)Cn1c(C(F)(F)F)nc2ccccc21 (configuration not stated)	x	x	x	-12	3	x
C=C(C)c1cccc(C(C)(C)NC(=O)N2CCCC2)c1	x	x	x	-9	-6	x
OC(COc1ccc2ccccc2c1Br)Cn1ccnc1 (configuration not stated)	99*	96*	0	-8	0	0
Cn1c(N)c(C(=O)CSc2ccc3c(c2)OCCO3)c(=O)n(C)c1=O	42	17	0.8	-11	-5	0.6
CO/N=C(\c1nonc1N)N1CCN(c2ccc([N+](=O)[O-])cc2Cl)CC1	-10	-35	1.3	-7	-1	1.1
CCOC(=O)CSc1nnc(-c2ccco2)n1-c1ccccc1	38	28	0.7	0	-23	0.6
SMILES	CYP2C19 inh	CYP2C9 inh	CYP2C9 activ	PLK1 inh	PLK1 PBD inh	CYP2C19 act
O=S(=O)(c1ccccc1F)N1CCN(Cc2nc3ccccc3[nH]2)CC1	55*	-81	1.8	-8	1	0.4
O=C(Cn1nnc(-c2cccc(C(F)(F)F)c2)n1)NC(=O)NCc1ccco1	-7	-91	1.9	-5	14	1.1
COc1ccccc1NC(=O)CNC(=O)c1ccccc1	66*	23	0.8	-15	-24	0.3
CO/N=C(\c1nonc1N)N1CCN(c2ccc(Cl)cc2[N+](=O)[O-])CC1	77*	76*	0.2	-2	-20	0.2
CCc1ccc(OCc2nc(-c3ccccn3)no2)c(Br)c1	95*	74*	0.3	-3	-12	0.1
CCC(=O)N1CCc2cc(S(=O)(=O)CCC(=O)NCc3ccc4c(c3)OCO4)ccc21	23	29	0.7	-11	-15	0.8
CCOC(=O)CC(=O)CSc1nc2c(cc1C#N)CCCCC2	47	66*	0.3	-10	14	0.5
CCn1cnc2c1c(=O)n(CC(=O)Nc1cc(C)on1)c(=O)n2Cc1ccccc1	31	34	0.7	14	0	0.7
O=C(CCNc1ccc(F)cc1)c1ccco1	65*	-1	1	-9	-23	0.3
COc1ccc(S(=O)(=O)N(C)CC(=O)NCCC2=CCCCC2)cc1OC	82*	-11	1.1	-3	29	0.2
O=C(NNC1=C(C(=O)C(F)(F)F)CCC1)c1ccc(Cl)cc1	2	50*	0.5	-18	-4	1
Cc1cc(Nc2ccc(F)c(Cl)c2)n2ncnc2n1	-27	-6	1.1	x	x	1.3
COCCn1c(SCC(=O)NCc2ccc3c(c2)OCO3)nnc1-c1c[nH]c2ccccc12	59*	69*	0.3	63*	-4	0.4
CC(/C=N/Nc1nnc2c(n1)[nH]c1ccccc12)=C\c1ccco1	80*	-5	1.1	3	-29	0.2
Cn1cc(-c2nnc(-c3ccccc3)o2)c2ccccc21	-6	-143	2.4*	-11	-5	1.1
CCOC(=O)c1oc2cccc(O)c2c1CN(Cc1ccccc1)C(C)=O	67*	25	0.7	-1	7	0.3
Cc1cc2c(c(=O)n1CCN(C)C)C(c1ccncc1)C(C#N)=C(N)O2 (configuration not stated)	-12	-14	1.1	-14	4	1.1
CCCOC(=O)c1ccc(NC(=O)CCOc2ccccc2)cc1	46	68*	0.3	-10	-5	0.5
CCOC(=O)C1CCCN(C(=O)c2ccc(CS(=O)(=O)c3ccc(C)cc3)o2)C1 (configuration not stated)	11	83*	0.2	-8	-16	0.9
COC(=O)c1cc(OC)c(OC)cc1NC(=O)c1ccc(OC)c(OC)c1	9	-11	1.1	-1	1	0.9
Cn1c(Oc2ccccc2)c(C=O)c2ccccc21	47	-59	1.6	-13	-1	0.5
O=C1CCN(N=Nc2cccc(Cl)c2)N1	1	18	0.8	7	-12	1
Cc1cccc(C(OC(=O)c2ccco2)C(=O)NCc2ccccc2)n1 (configuration not stated)	x	x	x	-1	13	x
S=C(Nc1ccc2snnc2c1)N1CCN(c2ccccn2)CC1	26	18	0.8	-2	8	0.7
Cc1nc(N)sc1-c1csc(Nc2ccc(Cl)cn2)n1	x	x	x	-11	-17	x
Cc1ccccc1C(=O)c1cccn1CC(=O)NCC1CCCO1 (configuration not stated)	10	4	1	-7	6	0.9
CN(C)Cc1c(O)ccc2occ(C(=O)c3ccccc3)c12	-9	2	1	-10	-4	1.1
CCCCCCn1c(N(CC)CC)nc2c1c(=O)[nH]c(=O)n2C	19	9	0.9	6	-14	0.8
